# Reference: PubChem BioAssay (Tox21)
# “And” between values parts separate entries of the source, which are not always exact repeats. Equal entries are not always repeated. Inconclusive results are not listed. Entries that show only a call come without a potency. Some structures have more than one record in an assay (separate samples or runs), and their calls can disagree. The source made the active and inactive calls. Unless noted, calls come from the whole dose curve; as a rule, active = well fitted curve in the direction sought with a large enough effect in the repeat runs; inconclusive = weak or mixed curves; inactive = no such curve, though single readings can be large; an effect the other way counts as inactive or inconclusive.
# Experiments:
# [1] = qHTS assay to identify small molecule agonists of the vitamin D receptor (VDR) signaling pathway - cell viability counter screen (AID 743224); note: series mostly up to about 63 µM; nearly all actives have a fitted effect of over 50% in size
# Outline: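 VDR-bla cell line, quantitative HTS format; 16 h compound incubation (37C, 5% CO2); ATP-based CellTiter-Glo luminescence measured in the reporter assay wells.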
# [2] = qHTS assay to identify small molecule agonists of the NFkB signaling pathway (AID 1159509; active = well fitted curve in the direction sought with a large enough effect in the signal ratio in the repeat runs, not every such curve was filed as active; the % refers to the signal ratio; note: series mostly up to about 61 µM)
# Outline: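 After overnight attachment, reporter cells received test compounds, DMSO or positive controls and were incubated 5 hr at 37 C. FRET substrate was then added for 1.5 hr at room temperature before dual-emission fluorescence reading.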
# [3] = qHTS assay to identify small molecule agonists of the NFkB signaling pathway - cell viability counter screen (AID 1159515; calls by dose curve; note: series mostly up to about 61 µM; nearly all actives have a fitted effect of over 55% in size)
# Outline: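 Viability in NFkB-bla ME-180 cells was measured by CellTiter-Glo luminescence, 30 min room temperature, in wells already treated 5 hr with compounds and read for reporter FRET.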
# [4] = qHTS assay to identify small molecule agonists of the endoplasmic reticulum stress response signaling pathway (AID 1159516; active = well fitted activation curve with a large enough effect in the signal ratio in the repeat runs, not every such curve was filed as active; the % refers to the signal ratio)
# Outline: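 ER stress element reporter (bla) in HeLa. 1,500 cells/well, overnight attachment; 5 hr compound; 2 hr RT substrate; dual-emission fluorescence.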
# [5] = qHTS assay to identify small molecule agonists of the endoplasmic reticulum stress response signaling pathway - cell viability counter screen (AID 1159517; calls by dose curve;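 note: HeLa cells carrying an ER stress response element beta-lactamase reporter; series mostly up to about 61 µM; nearly all actives have a fitted effect of over 50% in size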)
# Outline: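 Counter-screen wells were identical to the reporter wells. Cells were plated at 1,500 per well and dosed for 5 hr, then read for luminescence 30 min after CellTiter-Glo addition.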
# [6] = qHTS assay to identify small molecule antagonists of the retinoid-related orphan receptor gamma (ROR-gamma) signaling pathway - cell viability counter screen (AID 1159520); note: nearly all actives have a fitted effect of over 50% in size
# Outline: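 Tet-on ROR gamma CHO cells were given compounds for 2 hr, then doxycycline hyclate at 1 uM final, and incubated 16 hr at 37 C. Viability was measured as ATP content by CellTiter-Glo luminescence.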
# [7] = target: Nuclear receptor ROR-gamma (Homo sapiens) (UniProt P51449); assay: qHTS assay to identify small molecule antagonists of the retinoid-related orphan receptor gamma (ROR-gamma) signaling pathway (AID 1159521;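 note: CHO cells with doxycycline inducible ROR-gamma driving an RORE luciferase reporter; top concentration of the series differs between compounds; nearly all actives have a fitted effect of over 50% in size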)
# Outline: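 Decreased RORE-driven luciferase luminescence indicates antagonism. Tet-on RORγ CHO cells received compound, then 1 uM final doxycycline 2 h later; signal read after 16 h incubation.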
# [8] = qHTS assay to identify small molecule agonists of the AP-1 signaling pathway - cell viability counter screen (AID 1159525; calls by dose curve; note: nearly all actives have a fitted effect of over 55% in size)
# Outline: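 AP-1-bla ME-180 cells in Opti-MEM with 0.5% dialyzed FBS, compound exposure 5 h at 37 C in 15-point titration. Viability read in the same wells as ATP content by CellTiter-Glo luminescence, normalised to tetra-n-octylammonium bromide and DMSO controls.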
# [9] = qHTS assay to identify small molecule agonists of the AP-1 signaling pathway (AID 1159526; calls by dose curve)
# [10] = qHTS assay to identify small molecule agonists of the RXR signaling pathway - cell viability counter screen (AID 1159529)
# Outline: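 In this parallel viability measure, GeneBLAzer RXR-alpha HEK 293T cells (2% charcoal-stripped FBS) were given a 5 hr preincubation, treated with compounds 16 hr at 37 C, and read by CellTiter-Glo luminescence.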
# [11] = qHTS assay to identify small molecule antagonists of the retinoid acid receptor (RAR) signaling pathway - cell viability counter screen (AID 1159551); note: nearly all actives have a fitted effect of over 35% in size
# Outline: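 Following overnight attachment, C3RL4 reporter cells received DMSO-dissolved compounds and then retinol (1 uM final). Six hours later at 37 C, ATP content was measured by CellTiter-Glo luminescence.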
# [12] = qHTS assay to identify small molecule antagonists of the retinoic acid receptor (RAR) signaling pathway (AID 1159552; note: nearly all actives have a fitted effect of over 50% in size; note: potency is the fitted concentration of half-maximal effect)
# Outline: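 C3RL4 RARE-luc cells, overnight plating; retinol 1 uM final added right after compound; 6 hr 37 C; luciferase read at 30 min RT.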
# [13] = qHTS assay to identify small molecule agonists of the retinoic acid receptor (RAR) signaling pathway (AID 1159553); note: potency is the fitted concentration of half-maximal effect
# Outline: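 Cell line C3RL4, RARE luciferase reporter. Treatment: compounds in DMSO, 6 hr, 37 C, 5% CO2, after overnight plating. Detection: luminescence, 30 min RT after reagent.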
# [14] = qHTS assay to identify small molecule antagonists of the estrogen related receptor (ERR) signaling pathway from Tox21 library - cell viability counter screen (AID 1224834); note: nearly all actives have a fitted effect of over 30% in size
# Outline: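 Viability readout (CellTiter-Fluor fluorescence, 30 min at 37 C) multiplexed with the ERR assay; cells treated 17.5 h at 37 C with compounds delivered in DMSO.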
# [15] = target: Luciferin 4-monooxygenase (Photinus pyralis) (UniProt P08659); assay: qHTS assay to identify small molecule inhibitors of firefly luciferase (AID 1224835); note: nearly all actives have a fitted effect of over 25% in size; note: potency is the fitted concentration of half-maximal effect
# Luciferin 4-monooxygenase (Photinus pyralis), sequence (P08659 whole entry, looked up): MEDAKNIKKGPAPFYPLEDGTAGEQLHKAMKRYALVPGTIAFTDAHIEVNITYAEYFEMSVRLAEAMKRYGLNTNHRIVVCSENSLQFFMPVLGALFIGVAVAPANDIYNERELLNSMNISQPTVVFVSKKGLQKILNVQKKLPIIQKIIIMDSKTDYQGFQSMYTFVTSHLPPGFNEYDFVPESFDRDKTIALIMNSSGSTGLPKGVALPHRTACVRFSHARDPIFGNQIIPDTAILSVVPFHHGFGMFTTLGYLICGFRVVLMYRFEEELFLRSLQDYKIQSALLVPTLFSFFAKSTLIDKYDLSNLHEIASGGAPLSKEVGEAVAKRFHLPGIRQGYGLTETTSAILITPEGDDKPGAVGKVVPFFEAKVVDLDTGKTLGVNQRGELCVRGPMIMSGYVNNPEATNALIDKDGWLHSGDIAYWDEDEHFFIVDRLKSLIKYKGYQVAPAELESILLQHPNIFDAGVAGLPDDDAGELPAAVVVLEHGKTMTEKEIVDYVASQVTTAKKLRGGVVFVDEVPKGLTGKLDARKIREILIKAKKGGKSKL
# Outline: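 Biochemical qHTS: compounds run as interplate titrations against purified firefly enzyme, with D-luciferin and ATP each at its KM concentration. Light output recorded by CCD imaging.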
# [16] = qHTS assay to identify small molecule agonists of the constitutive androstane receptor (CAR) signaling pathway - cell viability counter screen (AID 1224836); note: series mostly up to about 92 µM; nearly all actives have a fitted effect of over 45% in size
# Outline: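 Using CellTiter-Fluor, viability of HepG2 cells harbouring hCAR and CYP2B6-2.2kb was measured following 23 h incubation with a 15-concentration compound series plus PK11195 (0.75 uM final).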
# [17] = qHTS assay to identify small molecule antagonists of the estrogen related receptor (ERR) signaling pathway - cell viability counter screen (AID 1224818);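 note: series mostly up to about 46 µM; viability measured after 17.5 h of compound exposure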
# Outline: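 Here, ERR cells are plated at 2,000 cells per well, allowed 6 h to attach, and treated with compounds in DMSO for 17.5 h at 37 C. CellTiter-Fluor is then added and fluorescence read after 30 min.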
# [18] = qHTS assay to identify small molecule antagonists of the estrogen related receptor signaling pathway with the pleiotropic PPARgamma coactivator (PGC) cell viability counter screen (AID 1224822;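 note: series mostly up to about 46 µM; viability read after 17.5 h compound exposure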)
# Outline: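 qHTS format, DMSO compound stocks pin-transferred onto PGC/ERR cells 6 h after plating; 17.5 h exposure at 37 C, then CellTiter-Fluor fluorescence.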
# [19] = qHTS assay to identify small molecule antagonists of the vitamin D receptor (VDR) signaling pathway - cell viability counter screen (AID 743225); note: nearly all actives have a fitted effect of over 50% in size
# Outline: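 Parallel cytotoxicity test: VDR-UAS-bla HEK 293T, 3 nM (final) 1-alpha,25-dihydroxyvitamin D3 with test compound, 16 h, 37C. Endpoint is CellTiter-Glo luminescence in the same wells.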
# [20] = target: Retinoic acid receptor RXR-alpha (Homo sapiens) (UniProt P19793); assay: qHTS assay to identify small molecule agonists of the RXR signaling pathway (AID 1159527; calls by dose curve; note: nearly all actives have a fitted effect of over 35% in size; note: potency is the fitted concentration of half-maximal effect)
# Retinoic acid receptor RXR-alpha (Homo sapiens), sequence (P19793 whole entry, looked up): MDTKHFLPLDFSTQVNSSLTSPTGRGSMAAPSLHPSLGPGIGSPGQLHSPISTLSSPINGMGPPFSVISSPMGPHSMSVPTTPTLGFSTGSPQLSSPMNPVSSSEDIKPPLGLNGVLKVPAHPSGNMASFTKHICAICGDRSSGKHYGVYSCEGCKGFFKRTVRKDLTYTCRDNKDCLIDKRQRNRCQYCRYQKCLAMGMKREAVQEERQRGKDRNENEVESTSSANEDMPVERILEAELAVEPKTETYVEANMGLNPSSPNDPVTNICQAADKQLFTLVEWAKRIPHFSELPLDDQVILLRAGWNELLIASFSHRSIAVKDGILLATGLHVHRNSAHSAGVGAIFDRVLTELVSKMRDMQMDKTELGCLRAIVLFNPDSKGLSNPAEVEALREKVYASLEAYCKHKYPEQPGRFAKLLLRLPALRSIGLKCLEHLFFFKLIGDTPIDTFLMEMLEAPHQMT
# Outline: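 16 hr incubation of compound-treated RXR-alpha-UAS-bla HEK 293T cells (2% charcoal-stripped FBS, 37 C) preceded a 2 hr room-temperature LiveBLAzer FRET substrate step and blue/green fluorescence measurement.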
SMILES,Potency [1],outcome [2],outcome [3],outcome [4],outcome [5],Potency [6],Potency [7],Potency [8],outcome [9],Potency [10],outcome [11],Potency [12],Potency [13],Potency [14],Potency [15],Potency [16],outcome [17],outcome [18],outcome [19],Potency [20]
O=C(O)c1ccccc1C(c1ccc(O)cc1)c1ccc(O)cc1,inactive,inactive,inactive,inactive,inactive,inactive,inactive,inactive,inactive,inactive,inactive,inactive,inactive,inactive,inactive,inactive,,,,
O=C1CCC(N2C(=O)c3ccccc3C2=O)C(=O)N1 (configuration not stated),inactive,inactive,inactive,inactive,inactive,inactive,,inactive,inactive,inactive,inactive,inactive,inactive,inactive,inactive,inactive,inactive,inactive,,
CCCCC(CC)COC(=O)C(C#N)=C(c1ccccc1)c1ccccc1 (configuration not stated),inactive,inactive,inactive,inactive,inactive,inactive,,inactive,inactive,inactive,inactive,30.6 µM (active),inactive,inactive,inactive,inactive,,,,
FC(F)(F)c1ccc(Cl)c(Cl)c1,inactive,inactive,inactive,inactive,inactive,inactive,inactive,inactive,inactive,inactive,inactive,,,inactive,inactive,inactive,,,,
COc1ccc(Cl)cc1C(=O)NCCc1ccc(S(=O)(=O)NC(=O)NC2CCCCC2)cc1,inactive,inactive,inactive,inactive,inactive,,inactive,inactive,inactive,inactive,inactive,inactive,inactive,inactive,,inactive,inactive,inactive,inactive,
O=C(O)c1cc(=O)c2c(OCC(O)COc3cccc4oc(C(=O)O)cc(=O)c34)cccc2o1,inactive,inactive,inactive,inactive,inactive,inactive,inactive,inactive,inactive,inactive,inactive,inactive,inactive,inactive,inactive,inactive,,,,
CCCCCCCC(=O)OC,inactive,inactive,inactive,inactive,inactive,inactive,inactive,inactive,inactive,inactive,inactive,,,inactive,inactive,inactive,,,inactive,inactive
CCc1ccc(CCOc2ccc(CC3SC(=O)NC3=O)cc2)nc1 (configuration not stated),inactive,inactive,inactive,inactive,inactive,inactive,,inactive,inactive,inactive,inactive,,,inactive,31.7 µM (active) and 24.5 µM (active),inactive,,,inactive,
CSCCC=O,inactive,inactive,inactive,inactive,inactive,,inactive,inactive,inactive,inactive,inactive,inactive,inactive,inactive,inactive,inactive,,,,
C=C(C)C(=O)Nc1ccc(Cl)c(Cl)c1,inactive,inactive,inactive,inactive,inactive,inactive,inactive,inactive,inactive,inactive,inactive,,,inactive,inactive,inactive,,,,
CCCCC(CC)CO (configuration not stated),inactive,inactive,inactive,inactive,inactive,inactive,inactive,inactive,inactive,inactive,inactive,,,inactive,inactive,inactive,,,inactive,
CCCSc1ccc2nc(NC(=O)OC)[nH]c2c1,inactive,inactive,inactive,inactive,inactive,inactive,inactive,inactive,inactive,inactive,inactive,inactive,6.11 µM (active) and 21.1 µM (active),inactive,3.99 µM (active) and 4.36 µM (active),inactive,,,inactive,
Cc1occc(=O)c1O,inactive,inactive,inactive,inactive,inactive,,inactive,inactive,inactive,inactive,inactive,,,inactive,inactive,inactive,,,inactive,inactive and 12.9 µM (active)
O=C(O)CCCC[C@@H]1SC[C@@H]2NC(=O)N[C@@H]21,inactive,inactive,inactive,inactive,inactive,inactive,inactive,inactive,inactive,inactive,inactive,inactive,inactive,inactive,inactive,inactive,,,,
CC(C)(C)[C@@H](O)[C@@H](Cc1ccc(Cl)cc1)n1cncn1,inactive,inactive,inactive,inactive,inactive,,inactive,inactive,inactive,inactive,inactive,inactive,inactive,inactive,inactive,inactive,,,inactive,
O=C(Oc1ccccc1)c1ccccc1,inactive,inactive,inactive,inactive,inactive,inactive,inactive,inactive,inactive,inactive,inactive,inactive,inactive,inactive,inactive and 71 µM (active),inactive,,,inactive,
COc1ccc(NC(C)=O)cc1N,inactive,inactive,inactive,inactive,inactive,inactive,,inactive,inactive,inactive,inactive,inactive,inactive,inactive,inactive,inactive,,,inactive,inactive
